Laboratory results reported in the supplement of paper PMC4206467.

tested on: Perkinsus marinus PRA240; test: ATP content (proliferation) relative to DMSO control; higher = more parasite growth (less inhibition); conditions: 20 µM; 4 days
Procedure: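 Perkinsus marinus PRA240 trophozoites (2-5x10^6 cells/ml, 100 µl, 96-well) were exposed once to MMV Malaria Box compounds at 20 µM (0.1% DMSO) in triplicate. ATP content (ATPlite bioluminescence) was read at day 4 post-exposure and normalised to DMSO + cells control wells (100% activity). Compounds were identified by joining plate and well to the Malaria Box list.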

| SMILES | ATP content [%] |
| --- | --- |
| CCOc1c(Br)cc(C2C(C(=O)OC)=CN(C)C=C2C(=O)OC)cc1OC | 123 |
| CC(C)(C)c1ccc(C2CC3=Nc4ccccc4N(C(=O)c4ccccc4Cl)C(c4ccc(F)cc4)C3=C(O)C2)cc1 (stereo not given) | 129 |
| COc1ccc(Nc2nc(NCc3ccccc3)c3ccccc3n2)cc1 | 103 |
| Oc1ccc(Cl)cc1CNc1nc2ccccc2[nH]1 | 49.7 |
| O=C(Nc1ccc(CN2CCOCC2)cc1)c1ccc(-c2ccc(Br)cc2)o1 | 89.4 |
| CCOc1ccc2nc(C)cc(Nc3ccc(N(C)C)cc3)c2c1 | 86.6 |
| Cc1cccc(-n2ncc3c(=O)[nH]c(-n4nc(C)cc4NC(=O)c4cc5ccccc5o4)nc32)c1 | 19 |
| Oc1c(CN2CCN(c3ccccc3F)CC2)cc(Br)c2cccnc12 | 105 |
| CCOc1cc2c(cc1OCC)C(c1cc(C)c(O)c(C)c1)NCC2 (stereo not given) | 133 |
| Cc1c(C)n(CC(O)CNC2CCCCC2C)c2ccccc12 (stereo not given) | 106 |
| CC(C)c1ccc(CNCC(O)c2ccccc2)cc1 (stereo not given) | 117 |
| CCCOCc1cc(CN2CCN(c3cccc(Cl)c3)CC2)c(O)c2ncccc12 | 22.8 |
| O=C(Nc1ccc(Cl)cc1C(=O)Nc1ccncc1)c1ccc(Cl)cc1Cl | 103 |
| CCN1CCN(c2c(C(=O)c3ccccc3)cnc3cc(OC)c(OC)cc23)CC1 | 199 |
| Clc1ccc2c(N3CCCC3)ccnc2c1 | 91 |
| Cc1sc(NC(=O)c2ccco2)c(C(c2cccnc2)N2CCC(Cc3ccccc3)CC2)c1C (stereo not given) | 48.5 |
| O=C1CC(O)(C(F)(F)C(F)(F)F)Oc2ccccc21 (stereo not given) | 34.8 |
| CCOc1ccc(Nc2c3ccccc3nc3ccccc23)cc1 | 159 |
| O=C(Nc1ccc(F)c(Cl)c1)Nc1ccc(Cl)c(Cl)c1 | 46.8 |
| COc1cc(-c2nc(-c3ccccc3)c(-c3ccccc3)[nH]2)cc(OC)c1O | 61.1 |

| SMILES | ATP content [%] |
| --- | --- |
| CN(C)CCNc1cc(-c2ccccc2)nc2ccccc12 | 106 |
| CCC(C)NCC(O)(c1ccc(Cl)cc1)c1ccc(Cl)cc1 (stereo not given) | 78.7 |
| N#Cc1nc(Cc2cccc3ccccc23)oc1N1CCN(C(c2ccccc2)c2ccccc2)CC1 | 132 |
| Oc1c2c(nc3ccccc13)CCCC2 | 42.5 |
| COc1ccc(CNC(=O)c2cc3c(=O)n4ccccc4nc3n(CCc3ccccc3)c2=N)cc1 | 107 |
| Cc1ccc(Cl)cc1N1CCN(CCCNC(=O)C2CCN(c3nc4ccccc4[nH]3)CC2)CC1 | 87.1 |
| COc1ccc(CCNC(=O)c2cc(S(=O)(=O)N3CC(C)CC(C)C3)ccc2Sc2ccc(F)cc2)cc1OC (stereo not given) | 160 |
| Cc1ccc(C)c(Cn2c(N3CCC(C(=O)NCc4cccs4)CC3)nc3ccccc32)c1 | 154 |
| COc1ccc(CCN2CCC(CN(C)Cc3cnn(-c4ccccc4)c3)CC2)cc1 | 110 |
| COc1ccc(C2C(C(=O)Nc3cccc(OC)c3)c3ccccc3C(=O)N2C2CCCCC2)cc1 (stereo not given) | 94.3 |
| OC(Cn1nnc2ccccc21)Cn1c2ccc(Br)cc2c2cc(Br)ccc21 (stereo not given) | 135 |
| COc1ccc(-c2cc(=O)oc3c4c(ccc23)OCN(Cc2ccc(F)cc2)C4)cc1 | 130 |
| CC1CC2=C(CC1CNCCCN(C)C)C(C)(C)CCC2 (stereo not given) | 119 |
| CC(C)(C)CC(C)(C)NCC(O)COc1ccc(Cl)cc1Cl (stereo not given) | 123 |
| CC(C)CNC(=O)c1c(N)n(CCc2ccccc2F)c2nc3ccccc3nc12 | 90.4 |
| Cc1cc(N2CCCC2)nc(Nc2ccc(NC(=O)CCc3ccccc3)cc2)n1 | 119 |
| CCN(Cc1ccccc1)C1CCN(Cc2cc(Br)ccc2O)CC1 | 171 |
| Nc1ccc(-c2nc3cc(Cc4ccc5[nH]c(-c6ccc(N)cc6)nc5c4)ccc3[nH]2)cc1 | 135 |
| O=C(CSc1ccc2nnc(-c3cccc(F)c3)n2n1)Nc1ccc2c(c1)OCO2 | 102 |
| COc1cccc(-c2nn(C)c3sc(C(=O)NCCN4CCN(c5ccccc5F)CC4)cc23)c1 | 89.7 |
